Experimental data published in article PMC7862700, “An all-to-all approach to the identification of sequence-specific readers for epigenetic DNA modifications on cytosine”.

Assays:
Assay in all cases: DAPPL (digital affinity profiling via proximity ligation, sequencing); 10 mM Tris-HCl pH 7.5, 50 mM NaCl, 1 mM DTT, 4% glycerol, room temperature, 30 min; GST-TFs on glutathione beads, 16-mer random dsDNA library, 0.1% formaldehyde crosslink after washing; high values mean tight binding
[1] = biological target: T1, FLI1 (Homo sapiens, UniProt Q01543 1-452); settings: protein: recombinant; tags: N-terminal GST; dsDNA, one strand shown
T1 sequence: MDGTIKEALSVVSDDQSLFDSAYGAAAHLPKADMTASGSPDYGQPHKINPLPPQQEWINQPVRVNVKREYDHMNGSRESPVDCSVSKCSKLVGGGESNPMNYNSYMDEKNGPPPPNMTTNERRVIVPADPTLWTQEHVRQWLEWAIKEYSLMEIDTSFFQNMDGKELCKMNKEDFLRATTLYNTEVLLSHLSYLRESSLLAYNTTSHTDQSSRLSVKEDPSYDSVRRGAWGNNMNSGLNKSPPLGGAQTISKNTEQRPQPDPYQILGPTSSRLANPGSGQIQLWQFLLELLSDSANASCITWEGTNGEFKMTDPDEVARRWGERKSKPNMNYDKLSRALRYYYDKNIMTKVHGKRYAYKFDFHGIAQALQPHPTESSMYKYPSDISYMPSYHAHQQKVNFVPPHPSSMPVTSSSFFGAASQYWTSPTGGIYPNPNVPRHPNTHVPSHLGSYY
Method in brief: (§1)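 GST fusions of human transcription factors were expressed in yeast and captured with glutathione beads. Once given DNA barcodes and pooled alongside a tag-only sample, they were incubated for 30 min at room temperature with 200 nmole of a random double-stranded 16-mer DNA library in Tris/NaCl/DTT/glycerol buffer, then washed, crosslinked (0.1% formaldehyde), proximity-ligated, PCR-amplified and sequenced on an Illumina NextSeq500. The binding signal of each hexamer is its read frequency for a factor divided by its frequency for the tag-only sample.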

[2] = biological target: T2, ELK1 (Homo sapiens, UniProt P19419 1-428); settings: protein: recombinant; tags: N-terminal GST; dsDNA, one strand shown
T2 sequence: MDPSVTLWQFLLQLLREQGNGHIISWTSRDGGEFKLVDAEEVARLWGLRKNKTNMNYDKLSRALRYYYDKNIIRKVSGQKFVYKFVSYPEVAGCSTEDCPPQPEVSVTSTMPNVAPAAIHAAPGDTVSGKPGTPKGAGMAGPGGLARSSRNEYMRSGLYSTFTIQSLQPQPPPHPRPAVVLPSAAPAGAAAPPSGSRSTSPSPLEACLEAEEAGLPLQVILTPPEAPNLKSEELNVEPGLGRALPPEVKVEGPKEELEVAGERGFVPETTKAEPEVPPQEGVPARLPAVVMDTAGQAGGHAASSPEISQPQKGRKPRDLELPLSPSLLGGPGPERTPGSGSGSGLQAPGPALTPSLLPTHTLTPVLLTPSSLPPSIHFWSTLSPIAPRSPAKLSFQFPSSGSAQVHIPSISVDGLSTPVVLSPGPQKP
Method in brief: as §1

[3] = biological target: T3, GABPA (Homo sapiens, UniProt Q06546 1-454); settings: protein: recombinant; tags: N-terminal GST; dsDNA, one strand shown
T3 sequence: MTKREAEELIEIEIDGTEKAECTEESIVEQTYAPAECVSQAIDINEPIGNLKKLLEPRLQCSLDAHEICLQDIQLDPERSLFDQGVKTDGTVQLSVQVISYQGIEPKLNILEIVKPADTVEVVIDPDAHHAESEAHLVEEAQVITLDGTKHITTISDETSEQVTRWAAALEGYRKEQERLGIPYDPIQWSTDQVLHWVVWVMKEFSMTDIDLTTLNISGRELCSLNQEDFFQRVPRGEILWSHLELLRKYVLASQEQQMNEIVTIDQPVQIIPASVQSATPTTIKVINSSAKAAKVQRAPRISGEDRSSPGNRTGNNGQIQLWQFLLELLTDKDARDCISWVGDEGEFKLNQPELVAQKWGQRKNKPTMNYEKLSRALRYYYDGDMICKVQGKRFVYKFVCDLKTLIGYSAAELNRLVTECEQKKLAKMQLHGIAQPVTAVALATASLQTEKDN
Method in brief: as §1

[4] = biological target: T4, ERG (Homo sapiens, UniProt P11308 1-479); settings: protein: recombinant; tags: N-terminal GST; dsDNA, one strand shown
T4 sequence: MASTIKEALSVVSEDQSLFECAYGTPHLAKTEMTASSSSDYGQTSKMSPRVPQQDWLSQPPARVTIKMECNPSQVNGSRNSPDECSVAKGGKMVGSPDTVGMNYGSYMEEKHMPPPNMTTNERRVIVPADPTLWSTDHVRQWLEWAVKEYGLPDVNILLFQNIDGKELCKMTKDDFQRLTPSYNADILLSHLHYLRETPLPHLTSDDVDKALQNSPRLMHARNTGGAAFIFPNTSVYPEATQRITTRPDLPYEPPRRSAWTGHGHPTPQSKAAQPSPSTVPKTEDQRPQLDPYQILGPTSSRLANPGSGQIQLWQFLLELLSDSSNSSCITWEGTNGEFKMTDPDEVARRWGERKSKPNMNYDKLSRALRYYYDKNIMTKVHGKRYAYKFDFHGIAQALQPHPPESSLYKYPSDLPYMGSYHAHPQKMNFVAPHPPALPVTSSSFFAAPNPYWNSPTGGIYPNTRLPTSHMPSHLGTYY
Method in brief: as §1

[5] = biological target: ELF1 (Homo sapiens, UniProt P32519 1-619); settings: protein: recombinant; tags: N-terminal GST; dsDNA, one strand shown
ELF1, sequence (P32519 whole entry): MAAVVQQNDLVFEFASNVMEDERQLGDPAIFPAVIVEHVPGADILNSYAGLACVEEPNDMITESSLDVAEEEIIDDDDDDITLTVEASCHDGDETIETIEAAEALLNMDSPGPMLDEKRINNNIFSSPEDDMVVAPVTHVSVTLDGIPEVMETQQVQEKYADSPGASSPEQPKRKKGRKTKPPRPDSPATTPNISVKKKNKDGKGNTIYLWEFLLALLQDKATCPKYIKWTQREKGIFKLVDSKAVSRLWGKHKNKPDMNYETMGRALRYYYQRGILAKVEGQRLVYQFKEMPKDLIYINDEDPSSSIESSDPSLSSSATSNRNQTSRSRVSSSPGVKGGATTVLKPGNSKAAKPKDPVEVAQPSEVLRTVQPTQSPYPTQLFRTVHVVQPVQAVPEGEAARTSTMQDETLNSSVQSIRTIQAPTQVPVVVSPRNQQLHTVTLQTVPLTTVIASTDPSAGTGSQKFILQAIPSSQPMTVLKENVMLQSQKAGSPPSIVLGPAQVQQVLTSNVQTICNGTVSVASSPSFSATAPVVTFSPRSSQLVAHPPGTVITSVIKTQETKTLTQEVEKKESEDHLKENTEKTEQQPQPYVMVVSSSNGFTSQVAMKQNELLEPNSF
Method in brief: as §1

[6] = biological target: T5, EHF (Homo sapiens, UniProt Q9NZC4 1-300); settings: protein: recombinant; tags: N-terminal GST; dsDNA, one strand shown
T5 sequence: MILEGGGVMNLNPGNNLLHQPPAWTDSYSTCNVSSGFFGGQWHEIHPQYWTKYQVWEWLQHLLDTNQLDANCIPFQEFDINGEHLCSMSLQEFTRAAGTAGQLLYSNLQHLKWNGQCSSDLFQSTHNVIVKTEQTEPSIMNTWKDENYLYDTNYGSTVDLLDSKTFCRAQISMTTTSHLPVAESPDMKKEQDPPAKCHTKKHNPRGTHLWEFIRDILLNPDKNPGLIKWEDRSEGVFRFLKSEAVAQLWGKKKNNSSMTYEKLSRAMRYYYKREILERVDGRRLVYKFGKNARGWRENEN
Method in brief: as §1

[7] = biological target: SPI1 (Homo sapiens, UniProt P17947 1-270); settings: protein: recombinant; tags: N-terminal GST; dsDNA, one strand shown
Method in brief: as §1

[8] = biological target: SPIB (Homo sapiens, UniProt Q01892 1-262); settings: protein: recombinant; tags: N-terminal GST; dsDNA, one strand shown
SPIB, sequence (Q01892 whole entry): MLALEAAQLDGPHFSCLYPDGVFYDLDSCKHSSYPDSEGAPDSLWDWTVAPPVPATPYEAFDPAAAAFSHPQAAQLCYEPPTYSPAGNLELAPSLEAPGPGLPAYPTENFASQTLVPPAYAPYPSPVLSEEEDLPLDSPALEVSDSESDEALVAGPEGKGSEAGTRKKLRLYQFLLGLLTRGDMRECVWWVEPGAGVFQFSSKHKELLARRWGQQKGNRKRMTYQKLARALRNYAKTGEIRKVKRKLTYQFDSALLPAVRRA
Method in brief: as §1

[9] = biological target: T6, ELK3 (Homo sapiens, UniProt P41970 1-407); settings: protein: recombinant; tags: N-terminal GST; dsDNA, one strand shown
T6 sequence: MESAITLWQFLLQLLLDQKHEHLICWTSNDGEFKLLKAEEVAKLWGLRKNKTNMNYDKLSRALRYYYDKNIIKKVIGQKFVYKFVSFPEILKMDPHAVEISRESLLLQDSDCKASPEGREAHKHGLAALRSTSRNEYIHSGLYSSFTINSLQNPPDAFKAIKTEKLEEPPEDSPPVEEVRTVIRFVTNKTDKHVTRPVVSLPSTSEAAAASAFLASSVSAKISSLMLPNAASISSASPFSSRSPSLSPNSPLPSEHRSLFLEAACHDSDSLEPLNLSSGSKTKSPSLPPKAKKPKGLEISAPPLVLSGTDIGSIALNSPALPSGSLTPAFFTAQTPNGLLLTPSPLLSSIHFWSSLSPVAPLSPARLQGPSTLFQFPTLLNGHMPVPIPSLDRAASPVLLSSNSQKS
Method in brief: as §1

[10] = biological target: T7, FEV (Homo sapiens, UniProt Q99581 1-238); settings: protein: recombinant; tags: N-terminal GST; dsDNA, one strand shown
T7 sequence: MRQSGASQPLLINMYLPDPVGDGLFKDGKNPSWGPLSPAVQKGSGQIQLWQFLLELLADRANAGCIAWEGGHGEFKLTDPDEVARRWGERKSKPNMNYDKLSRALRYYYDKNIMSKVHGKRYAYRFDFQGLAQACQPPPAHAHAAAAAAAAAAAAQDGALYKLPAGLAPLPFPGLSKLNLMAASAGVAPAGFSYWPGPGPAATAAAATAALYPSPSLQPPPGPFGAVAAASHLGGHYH
Method in brief: as §1

[11] = biological target: ETV5 (Homo sapiens, UniProt P41161 1-510); settings: protein: recombinant; tags: N-terminal GST; dsDNA, one strand shown
ETV5, sequence (P41161 whole entry): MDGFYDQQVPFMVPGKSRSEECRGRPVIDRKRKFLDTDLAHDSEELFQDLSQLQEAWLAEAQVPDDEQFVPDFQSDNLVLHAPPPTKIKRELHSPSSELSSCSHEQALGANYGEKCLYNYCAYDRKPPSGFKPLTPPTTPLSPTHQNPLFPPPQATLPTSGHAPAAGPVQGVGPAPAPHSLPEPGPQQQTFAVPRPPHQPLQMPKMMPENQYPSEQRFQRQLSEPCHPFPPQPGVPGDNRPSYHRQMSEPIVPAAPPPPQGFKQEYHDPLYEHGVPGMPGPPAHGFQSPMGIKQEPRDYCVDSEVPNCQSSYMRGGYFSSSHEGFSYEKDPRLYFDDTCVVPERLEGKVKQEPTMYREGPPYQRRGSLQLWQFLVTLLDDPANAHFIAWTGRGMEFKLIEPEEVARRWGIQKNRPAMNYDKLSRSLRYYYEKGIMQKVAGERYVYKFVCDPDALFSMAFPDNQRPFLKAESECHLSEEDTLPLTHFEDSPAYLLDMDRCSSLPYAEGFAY
Method in brief: as §1

[12] = biological target: HSF1 (Homo sapiens, UniProt Q00613 1-529); settings: protein: recombinant; tags: N-terminal GST; chain copies: 3; dsDNA, one strand shown
HSF1, sequence (Q00613 whole entry): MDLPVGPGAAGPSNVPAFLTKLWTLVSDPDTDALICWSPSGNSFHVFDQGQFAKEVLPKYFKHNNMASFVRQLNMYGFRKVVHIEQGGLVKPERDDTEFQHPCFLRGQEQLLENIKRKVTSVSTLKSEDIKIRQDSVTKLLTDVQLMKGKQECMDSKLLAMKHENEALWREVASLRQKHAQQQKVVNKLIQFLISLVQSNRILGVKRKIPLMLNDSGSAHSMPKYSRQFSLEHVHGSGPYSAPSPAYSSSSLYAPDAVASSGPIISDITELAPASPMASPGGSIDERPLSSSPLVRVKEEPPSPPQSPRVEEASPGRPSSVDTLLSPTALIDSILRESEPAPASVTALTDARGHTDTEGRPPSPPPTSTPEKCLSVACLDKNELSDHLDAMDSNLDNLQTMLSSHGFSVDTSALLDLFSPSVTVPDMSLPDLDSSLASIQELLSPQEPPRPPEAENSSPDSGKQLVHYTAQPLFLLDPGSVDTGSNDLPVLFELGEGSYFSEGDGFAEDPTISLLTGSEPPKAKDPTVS
Method in brief: as §1

[13] = biological target: T8, SPIC (Homo sapiens, UniProt Q8N5J4 1-248); settings: protein: recombinant; tags: N-terminal GST; dsDNA, one strand shown
T8 sequence: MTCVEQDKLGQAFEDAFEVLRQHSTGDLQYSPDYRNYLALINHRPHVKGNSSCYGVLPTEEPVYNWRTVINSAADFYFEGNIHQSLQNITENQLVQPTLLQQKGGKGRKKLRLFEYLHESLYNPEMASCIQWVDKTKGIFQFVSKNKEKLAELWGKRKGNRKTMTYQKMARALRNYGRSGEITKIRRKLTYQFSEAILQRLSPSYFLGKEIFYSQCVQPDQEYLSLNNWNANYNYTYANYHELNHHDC
Method in brief: as §1

[14] = biological target: ELF4 (Homo sapiens, UniProt Q99607 1-663); settings: protein: recombinant; tags: N-terminal GST; dsDNA, one strand shown
ELF4, sequence (Q99607 whole entry): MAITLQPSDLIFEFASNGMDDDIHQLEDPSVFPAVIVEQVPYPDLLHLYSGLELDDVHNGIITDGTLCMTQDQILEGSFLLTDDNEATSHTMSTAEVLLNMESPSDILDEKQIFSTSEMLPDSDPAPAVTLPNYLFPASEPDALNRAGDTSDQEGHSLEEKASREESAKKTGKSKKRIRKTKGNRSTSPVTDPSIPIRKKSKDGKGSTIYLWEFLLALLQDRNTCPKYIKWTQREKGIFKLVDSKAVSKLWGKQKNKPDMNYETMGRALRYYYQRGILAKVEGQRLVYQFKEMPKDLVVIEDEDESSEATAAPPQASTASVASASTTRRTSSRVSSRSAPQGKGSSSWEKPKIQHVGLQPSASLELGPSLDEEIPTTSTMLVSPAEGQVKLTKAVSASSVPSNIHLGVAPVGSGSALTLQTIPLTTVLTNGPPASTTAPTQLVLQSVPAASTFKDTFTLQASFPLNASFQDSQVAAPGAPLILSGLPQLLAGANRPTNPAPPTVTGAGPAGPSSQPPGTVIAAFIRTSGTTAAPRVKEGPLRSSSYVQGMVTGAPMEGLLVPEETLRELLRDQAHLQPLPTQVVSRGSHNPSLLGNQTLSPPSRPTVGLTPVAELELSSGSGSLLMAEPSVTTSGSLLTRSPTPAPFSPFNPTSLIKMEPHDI
Method in brief: as §1

[15] = biological target: T9, ELK4 (Homo sapiens, UniProt P28324-2 1-405); settings: protein: recombinant; tags: N-terminal GST; dsDNA, one strand shown
T9 sequence: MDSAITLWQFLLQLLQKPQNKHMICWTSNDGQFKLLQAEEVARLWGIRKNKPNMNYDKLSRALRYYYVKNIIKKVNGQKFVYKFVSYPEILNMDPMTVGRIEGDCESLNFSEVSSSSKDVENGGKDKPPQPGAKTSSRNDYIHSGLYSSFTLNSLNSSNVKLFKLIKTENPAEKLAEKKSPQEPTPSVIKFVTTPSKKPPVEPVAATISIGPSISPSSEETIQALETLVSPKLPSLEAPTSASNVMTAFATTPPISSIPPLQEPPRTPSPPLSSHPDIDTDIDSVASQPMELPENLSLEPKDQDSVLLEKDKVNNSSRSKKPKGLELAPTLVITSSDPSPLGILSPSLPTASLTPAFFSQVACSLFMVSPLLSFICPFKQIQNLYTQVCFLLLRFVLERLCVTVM
Method in brief: as §1

[16] = biological target: T10, ETV2 (Homo sapiens, UniProt O00321 1-342); settings: protein: recombinant; tags: N-terminal GST; dsDNA, one strand shown
T10 sequence: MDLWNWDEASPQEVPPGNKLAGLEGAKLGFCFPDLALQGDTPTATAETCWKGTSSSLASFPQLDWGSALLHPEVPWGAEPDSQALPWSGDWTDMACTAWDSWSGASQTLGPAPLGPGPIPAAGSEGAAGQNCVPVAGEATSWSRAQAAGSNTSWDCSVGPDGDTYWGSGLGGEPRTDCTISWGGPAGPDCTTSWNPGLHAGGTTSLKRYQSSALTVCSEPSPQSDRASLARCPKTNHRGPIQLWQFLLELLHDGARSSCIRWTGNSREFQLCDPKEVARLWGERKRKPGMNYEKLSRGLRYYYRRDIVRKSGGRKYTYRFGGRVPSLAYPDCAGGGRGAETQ
Method in brief: as §1

[17] = biological target: T11, ELF3 (Homo sapiens, UniProt P78545 1-371); settings: protein: recombinant; tags: N-terminal GST; dsDNA, one strand shown
T11 sequence: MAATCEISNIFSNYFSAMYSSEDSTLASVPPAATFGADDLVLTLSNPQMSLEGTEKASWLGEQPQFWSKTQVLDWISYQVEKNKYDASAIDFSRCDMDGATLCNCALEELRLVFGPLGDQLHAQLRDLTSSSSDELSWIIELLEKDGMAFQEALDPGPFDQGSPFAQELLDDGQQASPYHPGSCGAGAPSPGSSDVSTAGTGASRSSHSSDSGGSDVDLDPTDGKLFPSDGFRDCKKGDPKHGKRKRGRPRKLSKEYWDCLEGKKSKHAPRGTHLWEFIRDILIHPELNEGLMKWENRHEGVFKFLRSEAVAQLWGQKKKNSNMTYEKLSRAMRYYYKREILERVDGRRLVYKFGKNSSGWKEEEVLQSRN
Method in brief: as §1

[18] = biological target: CRX (Homo sapiens, UniProt O43186 1-299); settings: protein: recombinant; tags: N-terminal GST; dsDNA, one strand shown
CRX, sequence (O43186 whole entry): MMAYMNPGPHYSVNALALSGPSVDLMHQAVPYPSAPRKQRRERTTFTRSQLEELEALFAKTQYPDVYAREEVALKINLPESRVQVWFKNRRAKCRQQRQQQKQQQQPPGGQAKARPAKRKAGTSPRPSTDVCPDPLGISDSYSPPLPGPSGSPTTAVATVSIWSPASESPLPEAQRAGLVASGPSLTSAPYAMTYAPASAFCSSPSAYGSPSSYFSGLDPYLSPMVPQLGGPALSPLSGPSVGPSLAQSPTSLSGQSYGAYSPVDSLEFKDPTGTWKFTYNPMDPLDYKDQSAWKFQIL
Method in brief: as §1

[19] = biological target: ETV1 (Homo sapiens, UniProt P50549 1-477); settings: protein: recombinant; tags: N-terminal GST; dsDNA, one strand shown
ETV1, sequence (P50549 whole entry): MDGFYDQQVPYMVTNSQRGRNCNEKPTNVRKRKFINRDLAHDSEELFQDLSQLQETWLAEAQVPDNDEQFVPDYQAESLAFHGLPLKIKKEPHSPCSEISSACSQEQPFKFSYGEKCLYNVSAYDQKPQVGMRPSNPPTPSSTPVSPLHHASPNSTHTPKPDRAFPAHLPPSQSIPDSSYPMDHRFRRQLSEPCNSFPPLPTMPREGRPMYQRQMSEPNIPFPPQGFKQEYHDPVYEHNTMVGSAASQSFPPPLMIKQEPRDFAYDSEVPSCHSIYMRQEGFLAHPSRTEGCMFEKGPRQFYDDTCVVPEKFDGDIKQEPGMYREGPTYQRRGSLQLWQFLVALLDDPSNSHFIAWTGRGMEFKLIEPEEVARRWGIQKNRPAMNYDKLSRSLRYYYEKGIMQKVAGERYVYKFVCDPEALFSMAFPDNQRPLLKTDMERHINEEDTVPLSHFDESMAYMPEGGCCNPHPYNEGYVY
Method in brief: as §1

AACTAA
binding signal [1]: 1.39 fold enrichment (6-mer frequency, TF over GST control)
binding signal [2]: 1.27 fold enrichment (6-mer frequency, TF over GST control)
binding signal [3]: 1.38 fold enrichment (6-mer frequency, TF over GST control)
binding signal [4]: 1.33 fold enrichment (6-mer frequency, TF over GST control)
binding signal [5]: 1.42 fold enrichment (6-mer frequency, TF over GST control)
binding signal [6]: 1.42 fold enrichment (6-mer frequency, TF over GST control)
binding signal [7]: 1.38 fold enrichment (6-mer frequency, TF over GST control)
binding signal [8]: 1.41 fold enrichment (6-mer frequency, TF over GST control)
binding signal [9]: 1.4 fold enrichment (6-mer frequency, TF over GST control)
binding signal [10]: 1.35 fold enrichment (6-mer frequency, TF over GST control)
binding signal [11]: 1.39 fold enrichment (6-mer frequency, TF over GST control)
binding signal [12]: 1.44 fold enrichment (6-mer frequency, TF over GST control)
binding signal [13]: 1.3 fold enrichment (6-mer frequency, TF over GST control)
binding signal [14]: 1.45 fold enrichment (6-mer frequency, TF over GST control)
binding signal [15]: 1.3 fold enrichment (6-mer frequency, TF over GST control)
binding signal [16]: 1.24 fold enrichment (6-mer frequency, TF over GST control)
binding signal [17]: 1.3 fold enrichment (6-mer frequency, TF over GST control)
binding signal [18]: 1.84 fold enrichment (6-mer frequency, TF over GST control)
binding signal [19]: 1.39 fold enrichment (6-mer frequency, TF over GST control)
